# From the supplement of paper PMC8728848
# Shown is part of a subset that was picked to be rich in the strongest signals.
# B1: UDA (Urtica dioica), P11218 (protein)
# chain: MMMRFLSAVVIMSSAMAVGLVSAQRCGSQGGGGTCPALWCCSIWGWCGDSEPYCGRTCENKCWSGERSDHRCGAAVGNPPCGQDRCCSVHGWCGGGNDYCSGSKCQYRCSSSVRGPRVALSGNSTANSIGNVVVTEPLFDQMFSHRKDCPSQGFYSYHSFLVAAESFPAFGTIGDVATRKREVAAFLAHISQATSGERSDVENPHAWGLCHINTTTVTENDFCTSSDWPCAAGKKYSPRGPIQLTHNFNYGLAGQAIGEDLIQNPDLVEKDPIISFKTALWFWMSQHDNKPSCHDIVLNANSAANRIPNKGVIGNIISRAFGHDDFAVRSSSIGFYKRYCDMLGVSYGHDLKYWFDNTPSSEFQRIQMRVAA
# Columns and labels:
# Experiment in all cases: glycan array binding signal (z-score within array); higher = stronger binding
# Conditions in all cases: glycan notation: IUPAC condensed, linker removed
# [1] = target: GlcNAc(b1-2)[GlcNAc(b1-6)]Man(a1-6)[GlcNAc(b1-2)Man(a1-3)]Man(b1-4)GlcNAc(b1-4)[Fuc(a1-6)]GlcNAc
# How it was run: (§1)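 Glycan array binding is given as a within-array Z-score, which can be read as non-binding when negative. The arrays, 3228 of them, came from the Consortium for Functional Glycomics database and were retained only where the protein sequence was available. Z-scores were averaged across arrays of the same protein sequence at different concentrations or buffers and across linkers.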
# [2] = target: GlcNAc(b1-3)Gal(b1-3)GalNAc
# How it was run: as §1
# [3] = target: GlcNAc(b1-3)Gal(b1-4)GlcNAc(b1-3)Gal(b1-4)GlcNAc(b1-2)Man(a1-3)[GlcNAc(b1-3)Gal(b1-4)GlcNAc(b1-3)Gal(b1-4)GlcNAc(b1-2)Man(a1-6)]Man(b1-4)GlcNAc(b1-4)[Fuc(a1-6)]GlcNAc
# How it was run: as §1
# [4] = target: GlcNAc(b1-3)Gal(b1-4)GlcNAc(b1-3)GalNAc
# How it was run: as §1
# GlcNAc(b1-3)Man = target: GlcNAc(b1-3)Man
# How it was run: as §1
# [5] = target: GlcNAc(b1-4)GlcNAc(b1-4)GlcNAc
# How it was run: as §1
# [6] = target: GlcNAc(b1-4)GlcNAc(b1-4)GlcNAc(b1-4)GlcNAc(b1-4)GlcNAc
# How it was run: as §1
# [7] = target: GlcNAc(b1-6)Gal(b1-4)GlcNAc
# How it was run: as §1
# Kdn(a2-3)Gal(b1-4)Glc = target: Kdn(a2-3)Gal(b1-4)Glc
# How it was run: as §1
# [8] = target: Man(a1-2)Man(a1-3)[Man(a1-2)Man(a1-6)]Man(a1-6)[Man(a1-2)Man(a1-2)Man(a1-3)]Man(b1-4)GlcNAc(b1-4)GlcNAc
# How it was run: as §1
# [9] = target: Man(a1-2)Man(a1-3)[Man(a1-2)Man(a1-6)]Man(a1-6)[Man(a1-3)[Man(a1-6)]Man(a1-6)]Man(b1-4)GlcNAc(b1-4)GlcNAc
# How it was run: as §1
# [10] = target: Man(a1-2)Man(a1-3)[Man(a1-6)]Man(a1-6)[Man(a1-2)Man(a1-3)]Man(b1-4)GlcNAc(b1-4)GlcNAc
# How it was run: as §1
# [11] = target: Man(a1-2)Man(a1-6)[Man(a1-3)]Man(a1-6)[Man(a1-2)Man(a1-2)Man(a1-3)]Man(b1-4)GlcNAc(b1-4)GlcNAc
# How it was run: as §1
# [12] = target: Man(a1-3)[Man(a1-6)]Man(a1-6)[Man(a1-2)Man(a1-3)]Man(b1-4)GlcNAc(b1-4)GlcNAc
# How it was run: as §1
# [13] = target: Man(a1-3)[Man(a1-6)]Man(a1-6)[Man(a1-3)]Man(b1-4)GlcNAc(b1-4)GlcNAc
# How it was run: as §1
# [14] = target: Man(a1-3)[Man(a1-6)]Man(b1-4)GlcNAc(b1-4)GlcNAc
# How it was run: as §1
# [15] = target: Neu5Ac(a2-3)Gal(b1-3)GlcNAc
# How it was run: as §1
# [16] = target: Neu5Ac(a2-3)Gal(b1-3)GlcNAc(b1-4)Gal(b1-4)Glc
# How it was run: as §1
# [17] = target: Neu5Ac(a2-3)Gal(b1-3)[GlcNAc(b1-6)]GalNAc
# How it was run: as §1
# [18] = target: Neu5Ac(a2-3)Gal(b1-3)[Neu5Ac(a2-3)Gal(b1-4)]GlcNAc
# How it was run: as §1
# [19] = target: Neu5Ac(a2-3)Gal(b1-3)[Neu5Ac(a2-6)]GlcNAc(b1-3)[Fuc(a1-3)[Gal(b1-4)]GlcNAc(b1-6)]Gal(b1-4)Glc
# How it was run: as §1
# [20] = target: Neu5Ac(a2-3)Gal(b1-4)GlcNAc(b1-2)Man(a1-3)[GlcNAc(b1-4)][Neu5Ac(a2-3)Gal(b1-4)GlcNAc(b1-2)Man(a1-6)]Man(b1-4)GlcNAc(b1-4)GlcNAc
# How it was run: as §1
# [21] = target: Neu5Ac(a2-3)Gal(b1-4)GlcNAc(b1-2)Man(a1-3)[Neu5Ac(a2-3)Gal(b1-4)GlcNAc(b1-2)Man(a1-6)]Man(b1-4)GlcNAc(b1-4)[Fuc(a1-6)]GlcNAc
# How it was run: as §1
# [22] = target: Neu5Ac(a2-3)Gal(b1-4)GlcNAc(b1-3)Gal(b1-4)GlcNAc(b1-3)Gal(b1-4)GlcNAc(b1-2)Man(a1-3)[Neu5Ac(a2-3)Gal(b1-4)GlcNAc(b1-3)Gal(b1-4)GlcNAc(b1-3)Gal(b1-4)GlcNAc(b1-2)Man(a1-6)]GalNAc
# How it was run: as §1
# [23] = target: Neu5Ac(a2-3)Gal(b1-4)GlcNAc(b1-3)Gal(b1-4)GlcNAc(b1-3)[Neu5Ac(a2-3)Gal(b1-4)GlcNAc(b1-3)Gal(b1-4)GlcNAc(b1-6)]GalNAc
# How it was run: as §1
# [24] = target: Neu5Ac(a2-3)Gal(b1-4)[Fuc(a1-3)]GlcNAc
# How it was run: as §1
# [25] = target: Neu5Ac(a2-3)Gal(b1-4)[Fuc(a1-3)]GlcNAc(b1-3)Gal(b1-4)GlcNAc
# How it was run: as §1
# [26] = target: Neu5Ac(a2-3)[GalNAc(b1-4)]Gal(b1-4)Glc
# How it was run: as §1
# [27] = target: Neu5Ac(a2-6)Gal(b1-4)GlcNAc(b1-2)Man(a1-3)Man(b1-4)GlcNAc(b1-4)GlcNAc
# How it was run: as §1
# [28] = target: Neu5Ac(a2-6)Gal(b1-4)GlcNAc(b1-2)Man(a1-3)[GlcNAc(b1-4)][Neu5Ac(a2-6)Gal(b1-4)GlcNAc(b1-2)Man(a1-6)]Man(b1-4)GlcNAc(b1-4)GlcNAc
# How it was run: as §1
# [29] = target: Neu5Ac(a2-6)Gal(b1-4)GlcNAc(b1-2)Man(a1-3)[Man(a1-6)]Man(b1-4)GlcNAc(b1-4)GlcNAc
# How it was run: as §1
# [30] = target: Neu5Gc(a2-8)Neu5Gc(a2-3)Gal(b1-4)GlcNAc
# How it was run: as §1
binder,measurement,setting,value
B1,glycan array binding signal (z-score),[1],-0.162
same,glycan array binding signal (z-score),[2],-0.181
same,glycan array binding signal (z-score),[3],0.026
same,glycan array binding signal (z-score),[4],-0.182
same,glycan array binding signal (z-score),GlcNAc(b1-3)Man,-0.17
same,glycan array binding signal (z-score),[5],2.6
same,glycan array binding signal (z-score),[6],2.39
same,glycan array binding signal (z-score),[7],-0.173
same,glycan array binding signal (z-score),Kdn(a2-3)Gal(b1-4)Glc,-0.168
same,glycan array binding signal (z-score),[8],4.32
same,glycan array binding signal (z-score),[9],4.79
same,glycan array binding signal (z-score),[10],4.54
same,glycan array binding signal (z-score),[11],8.27
same,glycan array binding signal (z-score),[12],10.8
same,glycan array binding signal (z-score),[13],5.89
same,glycan array binding signal (z-score),[14],6.43
same,glycan array binding signal (z-score),[15],-0.164
same,glycan array binding signal (z-score),[16],-0.174
same,glycan array binding signal (z-score),[17],-0.176
same,glycan array binding signal (z-score),[18],-0.25
same,glycan array binding signal (z-score),[19],-0.177
same,glycan array binding signal (z-score),[20],-0.174
same,glycan array binding signal (z-score),[21],-0.169
same,glycan array binding signal (z-score),[22],-0.024
same,glycan array binding signal (z-score),[23],-0.161
same,glycan array binding signal (z-score),[24],-0.19
same,glycan array binding signal (z-score),[25],-0.171
same,glycan array binding signal (z-score),[26],-0.189
same,glycan array binding signal (z-score),[27],1.69
same,glycan array binding signal (z-score),[28],-0.179
same,glycan array binding signal (z-score),[29],4.09
same,glycan array binding signal (z-score),[30],-0.107
